Reference: PubChem BioAssay (NCI)
Compounds without any hit were thinned out: in the full panel of roughly 79,000, 15% have a hit. Activity calls are given as the source filed them. Cut-off read from the data, not from the text of the source: active = growth inhibition above about 70%; inactive = the rest.

Experiments:
[1] = NCI Yeast Anticancer Drug Screen. Data for the wt1 strain (AID 149);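 note: 0% = growth of vehicle-treated wt1 cultures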; conditions: S. cerevisiae wt1 strain (SPY 50644) growth inhibition, stronger effect = higher value
Procedure, shortened: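 Readout: yeast growth inhibition, normalised to vehicle controls, in the wt1 strain exposed to test compounds.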

[2] = NCI Yeast Anticancer Drug Screen. Data for the rad50EPP+ strain (AID 151);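 note: 0% = growth of vehicle-treated control cultures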; conditions: S. cerevisiae rad50 mutant strain, stronger effect = higher value
Procedure, shortened: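 Compounds were applied to the rad50EPP+ yeast strain, which bears a defined DNA repair alteration, and growth inhibition was determined relative to vehicle-treated cultures.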

[3] = NCI Yeast Anticancer Drug Screen. Data for the mgt1 strain (AID 153); conditions: S. cerevisiae mgt1 mutant growth inhibition, stronger effect = higher value
Procedure, shortened: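 Strain: mgt1 yeast, one of a set carrying defined DNA damage repair or cell cycle control alterations. Compound-treated growth compared with vehicle.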

[4] = NCI Yeast Anticancer Drug Screen. Data for the rad50 strain (AID 155);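 note: 0% = growth of vehicle-only cultures of the same strain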; conditions: S. cerevisiae rad50 strain growth inhibition, stronger effect = higher value
Procedure, shortened: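 Compounds were tested on a yeast strain with an engineered DNA damage repair alteration; the reported value is growth inhibition normalised to vehicle treatment.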

[5] = NCI Yeast Anticancer Drug Screen. Data for the mec2-1 strain (AID 157); conditions: S. cerevisiae mec2-1 strain, stronger effect = higher value
Procedure, shortened: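 Strain: mec2-1 (DNA repair/cell cycle alteration). Compound exposure, then growth measured; inhibition expressed relative to vehicle.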

[6] = NCI Yeast Anticancer Drug Screen. Data for the rad14 strain (AID 159);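 note: 0% = growth of vehicle-treated control cultures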; conditions: S. cerevisiae rad14 strain growth inhibition, stronger effect = higher value
Procedure, shortened: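 Compound-treated yeast with a defined DNA-repair lesion; growth inhibition normalised to vehicle-treated cultures.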

[7] = NCI Yeast Anticancer Drug Screen. Data for the sgs1 mgt1 strain (AID 161);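 note: 0% = growth of cultures given vehicle only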; conditions: S. cerevisiae sgs1 mgt1 strain, stronger effect = higher value
Procedure, shortened: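 Test agents were incubated with a DNA-repair-mutant yeast strain. Growth was then read and compared against vehicle-treated controls.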

[8] = NCI Yeast Anticancer Drug Screen. Data for the CLN2oe strain (AID 163);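 note: 0% = growth of vehicle-only control cultures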; conditions: S. cerevisiae CLN2oe strain, stronger effect = higher value
Procedure, shortened: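 Growth of a genetically modified yeast strain is measured after compound exposure and compared with cultures given vehicle alone.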

[9] = NCI Yeast Anticancer Drug Screen. Data for the cln2 rad14 strain (AID 165);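 note: 0% = growth equal to vehicle treated cultures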; conditions: S. cerevisiae cln2 rad14 strain, stronger effect = higher value
Procedure, shortened: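 Compounds are applied to the cln2 rad14 yeast strain, and growth is then compared with that of vehicle-treated cultures to give inhibition.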

[10] = NCI Yeast Anticancer Drug Screen. Data for the bub3 strain (AID 167); conditions: S. cerevisiae bub3 mutant strain, stronger effect = higher value
Procedure, shortened: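 Growth of a checkpoint-deficient yeast mutant is measured after compound exposure. Values represent inhibition relative to vehicle.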

[11] = NCI Yeast Anticancer Drug Screen. Data for the wt2 strain (AID 169);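 note: 0% = growth of vehicle-treated yeast cultures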; conditions: S. cerevisiae wt2 strain growth inhibition, stronger effect = higher value
Procedure, shortened: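 This strain belongs to a panel of yeast strains with defined genetic alterations in DNA damage repair or cell cycle control. Compounds are applied, and growth inhibition is measured against vehicle-treated cultures.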

[12] = NCI Yeast Anticancer Drug Screen. Data for the mlh1 strain (AID 171);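 note: 0% = growth of vehicle-treated control cultures of the same strain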; conditions: S. cerevisiae mlh1 strain growth inhibition, stronger effect = higher value
Procedure, shortened: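 Growth of the mutant yeast strain after compound exposure, expressed as inhibition relative to vehicle-only controls.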

[13] = NCI Yeast Anticancer Drug Screen. Data for the sgs1 strain (AID 173);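 note: 0% = growth of vehicle-only control cultures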; conditions: S. cerevisiae sgs1 mutant, stronger effect = higher value
Procedure, shortened: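 Growth of a yeast strain bearing a defined genetic alteration is measured after compound treatment. Inhibition is expressed relative to vehicle-only controls.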

[14] = NCI Yeast Anticancer Drug Screen. Data for the mlh1 rad18 strain (AID 175); conditions: S. cerevisiae mlh1 rad18 strain growth inhibition, stronger effect = higher value
Procedure, shortened: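 Read-out is yeast growth inhibition, calculated against vehicle-only controls. The compound was applied to a strain engineered with DNA damage repair alterations.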

[15] = NCI Yeast Anticancer Drug Screen. Data for the rad18 strain (AID 177); conditions: S. cerevisiae rad18 mutant growth inhibition, stronger effect = higher value
Procedure, shortened: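 Growth of the mutant yeast strain after compound exposure, normalised to vehicle-only cultures.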

[16] = at 5.0 µM (retest, dose inferred, filed as 0.5)
[17] = at 50.0 µM (retest, dose inferred, filed as 5.0)

Measured: growth inhibition

COc1ccc2c(Cc3c4ccccc4cc4ccccc34)cncc2c1O
inactive: [1]; at 1.2 µM 2% | [1]; at 3.7 µM 4% | [1]; at 11.0 µM 12% | [1]; at 33.0 µM 56% | [2]; at 1.2 µM 4% | [2]; at 3.7 µM 18% | [2]; at 11.0 µM 41% | [2]; at 33.0 µM 68% | [3]; at 1.2 µM 3% | [3]; at 3.7 µM 6% | [3]; at 11.0 µM 11% | [3]; at 33.0 µM 42% | [4]; at 1.2 µM 4% | [4]; at 3.7 µM 6% | [4]; [16] 51% | [4]; at 11.0 µM 26% | [4]; at 33.0 µM 68% | [5]; at 1.2 µM 4% | [5]; at 3.7 µM 7% | [5]; [16] 19% | [5]; at 11.0 µM 12% | [5]; at 33.0 µM 33% | [6]; at 1.2 µM 6% | [6]; at 3.7 µM 7% | [6]; at 11.0 µM 27% | [7]; [16] 30% | [8]; at 1.2 µM 5% | [8]; at 3.7 µM 7% | [8]; at 11.0 µM 9% | [8]; at 33.0 µM 18% | [8]; at 100.0 µM 68% | [9]; [16] -2% | [10]; at 1.2 µM 5% | [10]; at 3.7 µM 8% | [10]; [16] 8% | [10]; at 11.0 µM 19% | [10]; at 33.0 µM 45% | [11]; at 1.2 µM 1% | [11]; at 3.7 µM 4% | [11]; at 11.0 µM 18% | [12]; at 1.2 µM 4% | [12]; at 3.7 µM 7% | [12]; at 11.0 µM 15% | [12]; at 33.0 µM 60% | [13]; at 1.2 µM 2% | [13]; at 3.7 µM 8% | [13]; at 11.0 µM 36% | [15]; at 1.2 µM 9% | [15]; at 3.7 µM 4% | [15]; at 11.0 µM 25%
active: [1]; at 100.0 µM 93% | [2]; at 100.0 µM 80% | [3]; at 100.0 µM 93% | [4]; [17] 98% | [4]; at 50.0 µM 93.9% | [4]; at 100.0 µM 90% | [5]; [17] 97% | [5]; at 50.0 µM 91.5% | [5]; at 100.0 µM 86% | [6]; at 33.0 µM 95% | [6]; at 100.0 µM 93% | [7]; [17] 95% | [7]; at 50.0 µM 92.8% | [9]; [17] 96% | [9]; at 50.0 µM 80.2% | [10]; [17] 97% | [10]; at 50.0 µM 87.7% | [10]; at 100.0 µM 85% | [11]; at 33.0 µM 91% | [11]; at 100.0 µM 93% | [12]; at 100.0 µM 91% | [13]; at 33.0 µM 89% | [13]; at 100.0 µM 91% | [14]; [16] 80% | [14]; [17] 97% | [14]; at 50.0 µM 95.6% | [15]; at 33.0 µM 86% | [15]; at 100.0 µM 88%

CCN(CC)c1ccc(N=Nc2cc(S(=O)(=O)O)ccc2O)c(O)c1
inactive: [1]; at 1.2 µM 8% | [1]; at 3.7 µM 15% | [1]; at 11.0 µM 20% | [1]; at 33.0 µM 29% | [1]; at 100.0 µM 51% | [2]; at 1.2 µM 8% | [2]; at 3.7 µM -8% | [2]; at 11.0 µM -19% | [2]; at 33.0 µM -23% | [2]; at 100.0 µM -46% | [3]; at 1.2 µM 3% | [3]; at 3.7 µM -9% | [3]; at 11.0 µM 4% | [3]; at 33.0 µM 9% | [3]; at 100.0 µM 27% | [4]; at 1.2 µM -11% | [4]; at 3.7 µM -19% | [4]; [16] 56% | [4]; at 11.0 µM -33% | [4]; at 33.0 µM -28% | [4]; at 50.0 µM 29.2% | [4]; at 100.0 µM -13% | [5]; at 1.2 µM -28% | [5]; at 3.7 µM -7% | [5]; [16] 55% | [5]; at 11.0 µM -19% | [5]; at 33.0 µM -9% | [5]; at 50.0 µM -14.1% | [5]; at 100.0 µM 22% | [6]; at 1.2 µM -15% | [6]; at 3.7 µM -9% | [6]; at 11.0 µM 3% | [6]; at 33.0 µM 1% | [6]; at 100.0 µM 5% | [7]; [16] -13% | [7]; [17] -3% | [7]; at 50.0 µM 66.1% | [8]; at 1.2 µM 8% | [8]; at 3.7 µM 18% | [8]; at 11.0 µM 4% | [8]; at 33.0 µM 9% | [8]; at 100.0 µM 10% | [9]; [16] 32% | [9]; [17] 39% | [9]; at 50.0 µM 21.5% | [10]; at 1.2 µM 24% | [10]; at 3.7 µM 17% | [10]; [16] 24% | [10]; at 11.0 µM 7% | [10]; at 33.0 µM 11% | [10]; [17] 45% | [10]; at 50.0 µM 50.9% | [10]; at 100.0 µM 35% | [11]; at 1.2 µM -13% | [11]; at 3.7 µM -6% | [11]; at 11.0 µM -42% | [11]; at 33.0 µM -64% | [11]; at 100.0 µM -38% | [12]; at 1.2 µM -12% | [12]; at 3.7 µM -37% | [12]; at 11.0 µM -22% | [12]; at 33.0 µM -3% | [12]; at 100.0 µM -12% | [13]; at 1.2 µM -13% | [13]; at 3.7 µM -10% | [13]; at 11.0 µM -12% | [13]; at 33.0 µM -1% | [13]; at 100.0 µM -15% | [14]; [16] 42% | [14]; at 50.0 µM 19.9% | [15]; at 1.2 µM 2% | [15]; at 3.7 µM 3% | [15]; at 11.0 µM 2% | [15]; at 33.0 µM -2% | [15]; at 100.0 µM 7%
active: [4]; [17] 73% | [5]; [17] 81% | [14]; [17] 75%
